DT40 TDP1 CPT: growth inhibition of DT40 Tdp1-/-;hTDP1 cells with camptothecin (screen for TDP1 inhibitors); 420,000 tested, 12% active; AID 686979; Potency, µM (titrated, usually from 46.2 µM), for the others: at the highest dose activity change, negative = growth inhibition, actives largely listed as inhibitors; chicken DT40 Tdp1-/-;hTDP1 cells + 20 nM CPT, ATP luminescence, 48 h; also: potency is read from the fitted curve at half-maximal effect; nearly all actives have a fitted effect of over 55% in size
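Cell growth measured by CellTiter-Glo luminescence after a minimum 48 h, 37 C compound exposure with 20 nM CPT in Tdp1-knockout DT40 cells stably expressing hTDP1, seeded 400/well; qHTS titration format.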
IL-1B inflam inh: blocks inflammasome-driven IL-1 beta release; THP-1 LPS/ATP IL-1B secretion, AlphaLISA, 16 h; active compounds read low; activity change, % at 57.5 µM; 360,000 tested, 4.7% active; AID 743279; in the data active = activity change below about -50%; inconclusive = mostly about -30% to -49%
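Secreted IL-1B measured by AlphaLISA bead assay after 16 h compound exposure of THP-1 cells; compounds (final up to 57.5 uM) added 1 h before LPS (250 ng/mL) and ATP (1.25 mM) stimulation; lower signal means less secretion.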
DT40 TDP1 no CPT: qHTS for Inhibitors of human tyrosyl-DNA phosphodiesterase 1 (TDP1): qHTS in cells in absence of CPT; DT40 Tdp1-/- hTDP1 cells, no CPT, ATP luminescence, 48 h; Potency, µM (top dose mostly 46.2 µM), for the others: at the top dose activity change, negative = growth inhibition, hits mostly inhibitors; 420,000 tested, 15% active; also: potency is read from the fitted curve at half-maximal effect; nearly all actives have a fitted effect of over 55% in size
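Camptothecin absent (DMSO only). Human TDP1-complemented DT40 knockout cells, 400 cells/well, 37 °C for minimum 48 hr; ATP measured via CellTiter-Glo, 30 min dark incubation, luminescence.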
RORg inh: blocks mouse ROR gamma transcriptional activity; Potency, µM (top dose mostly 53.6 µM), inactives show at the highest dose activity change, negative = inhibition, actives largely listed as inhibitors; Drosophila S2 Gal4-RORgamma UAS-luciferase reporter, 20 h; 310,000 tested, 5.4% active; also: potency is read from the fitted curve at half-maximal effect; nearly all actives have a fitted effect of over 60% in size
Target sequence (P51450 whole entry, looked up, the tested form may be a part): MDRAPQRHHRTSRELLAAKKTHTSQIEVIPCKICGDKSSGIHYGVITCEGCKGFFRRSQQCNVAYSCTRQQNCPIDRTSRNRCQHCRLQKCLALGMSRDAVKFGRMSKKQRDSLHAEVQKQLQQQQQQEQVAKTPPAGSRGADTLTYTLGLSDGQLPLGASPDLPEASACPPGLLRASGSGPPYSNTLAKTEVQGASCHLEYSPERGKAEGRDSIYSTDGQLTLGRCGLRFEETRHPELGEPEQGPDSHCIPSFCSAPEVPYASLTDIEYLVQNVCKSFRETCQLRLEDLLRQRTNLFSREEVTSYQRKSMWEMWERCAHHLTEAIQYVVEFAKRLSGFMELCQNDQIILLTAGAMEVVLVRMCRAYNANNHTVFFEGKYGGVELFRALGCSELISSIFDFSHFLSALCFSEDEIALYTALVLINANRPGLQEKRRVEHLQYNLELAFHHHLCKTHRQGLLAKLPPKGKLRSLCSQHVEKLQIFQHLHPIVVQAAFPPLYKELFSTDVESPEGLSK
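Stable Schneider cell line, Gal4 DNA-binding domain fused to ROR gamma, UAS-luciferase. Cmpd 1 hr RT → CuSO4 700 uM final → 20 hr RT → luciferase reagent 10 min → luminescence.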
Gal4-VP16 FLuc: inhibits Gal4-VP16 luciferase reporter, ROR gamma counter-screen. Drosophila S2 Gal4-VP16 UAS-luciferase, luminescence, 20 h. Potency, µM (titrated, usually from 53.6 µM), without a hit: at the top dose activity, negative = inhibition, most hits filed as inhibitors. 310,000 tested, 3.5% active. AID 2546;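 also: Gal4-VP16 expression switched on by copper sulfate through the metallothionein promoter; potency is read from the fitted curve at half-maximal effect; nearly all actives have a fitted effect of over 50% in size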
LDHA inh: inhibitors of human lactate dehydrogenase A. 480,000 tested, 0.15% active. activity change, % (values are at about 110 or 230 µM). purified LDHA, NADH/diaphorase-resazurin fluorescence; active compounds read low; in the data active = activity change below about -30%; inconclusive = mostly about -25% to -30%;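 also: plate controls were DMSO wells for no effect and wells without enzyme for full effect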
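Human LDH5 at 2 nM final in Tris HCl pH 7.4 with 0.06 mM NADH and 0.2 mM pyruvate, reacted 5 minutes at room temperature. Remaining NADH coupled via diaphorase/resazurin; resorufin fluorescence read at 0 and 20 minutes, normalized to enzyme-free and DMSO wells.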
An asterisk follows results filed as active; ? = inconclusive; . = not tested or not shown; [ ] = another dose, or the depositor's remark. Shown are actives, neighbours in structure and some others; about 18% of the full set was active somewhere. Unless noted, calls follow the shape of the dose curve; as a rule, active = well fitted curve in the direction sought with a large enough effect; inconclusive = small, poorly fitted or top-dose-only effect, or another doubt; inactive = no such curve, though single readings can be large; an effect the other way counts as inactive or inconclusive. Unless noted, % is scaled to controls: 0 for no effect and ±100 for the full control effect.

SMILES	DT40 TDP1 CPT	IL-1B inflam inh	DT40 TDP1 no CPT	RORg inh	Gal4-VP16 FLuc	LDHA inh
COc1ccc(S(=O)(=O)Nc2ccc3c(c2)CC(=O)N([C@@H](C)CO)C[C@@H](C)[C@@H](CN(C)Cc2ccccc2)O3)cc1	18µM*	-15	16µM*	.	.	1
O=C(CCn1c(=O)oc2ccccc21)Nc1cccc(S(=O)(=O)N2CCCC2)c1	.	.	.	.	.	5
CCCSc1nc2sc3c(c2c(=O)[nH]1)CC(C)CC3 (stereo unspecified)	?	11	16µM*	-12%	-11%	1
Cc1ccc(NC(=O)CCN2C(=O)c3ccccc3Sc3ncccc32)c(Cl)c1	18µM*	.	18µM*	.	.	-5
O=C(Nc1cccc(-c2cn3cccnc3n2)c1)c1cccs1	-20%	-24	-27%	36%	-6%	-2
COc1ccc2[nH]c3c(c2c1)CCN1C(=O)C(CC(=O)NCCCn2ccnc2)C[C@H](C(=O)N(C(C)C)C(C)C)[C@@]31C (stereo partly specified)	-11%	-19	-16%	.	.	-2
CN(C)S(=O)(=O)c1ccc(NC(=O)CN2CCN(c3ccc(O)cc3)CC2)cc1	.	.	.	.	.	66
COc1ccc(-c2noc(CSc3nnc(C)n3-c3ccc(C)cc3)n2)cc1OC	?	.	?	.	.	-1
Oc1ccc(Br)cc1-c1cc(-c2ccccc2)n[nH]1	?	-2	?	1.3µM*	?	-3
Cc1ccc2oc(-c3ccc(Cl)c(NC(=O)c4ccc([N+](=O)[O-])o4)c3)nc2c1	.	.	.	.	.	-22
COc1cc2c(cc1OC)C1CCc3cc4c(cc3C1N=C2)OCO4 (stereo unspecified)	16µM*	-20	13µM*	.	.	0
Cc1cc(N2CCCCCC2)n2nc(-c3ccccc3)c(C)c2n1	.	.	.	.	.	5
C=C1c2cc3c(cc2NC(=S)N1Cc1ccccc1)OCO3	16µM*	.	?	-29%	-5%	7
CCCN(CCC)CCCNC(=O)c1cn(CC)c2ccc(S(=O)(=O)N3CCc4ccccc4C3)cc2c1=O	21µM*	-103*	18µM*	-9%	-2%	-3
FC(F)n1c(CSc2nnc3c(Cl)cc(C(F)(F)F)cn23)nc2ccccc21	.	.	.	.	.	17
Cc1ccc(NC(=O)C2(C)CCN2C(=O)C2CCCCC2)cc1C (stereo unspecified)	?	11	18µM*	.	.	1
Cn1c(SCC(=O)c2ccc3c(c2)Cc2ccccc2-3)nnc1-c1ccccc1	-29%	-13	29µM*	-17%	-4%	-7
CCCCN(CC)CCCNC(=O)C1CCN(c2nc3ccc(CC)cc3s2)CC1	12µM*	.	13µM*	.	.	-8
CCNC(=S)N1CCCC(c2nc3ccc(C)cc3[nH]2)C1 (stereo unspecified)	-4%	-2	?	9%	0%	-8
Nc1nc(=S)n(-c2ccccc2)[nH]1	0%	4	2%	?	1%	-8
COc1cccc(C(CC(=O)Nc2cccc(-c3ccno3)c2)n2cccc2)c1 (stereo unspecified)	.	.	.	.	.	5
O=C(Nc1ccc2cc[nH]c2c1)C(=O)NC1CCCCC1	.	.	.	.	.	2
CCN(CC)CCOC(=O)c1ccc(N/C=C(/C#N)c2nc(-c3cccc(OC)c3)cs2)cc1	5%	.	-25%	4%	-14%	-7
CC(C)c1nc(N(C)CCO)c(C#N)c2c1CCCC2	.	.	.	.	.	10
CCc1ccc(S(=O)(=O)c2c(C(=O)c3ccccc3)cnc3ccc(CC)cc23)cc1	15µM*	.	15µM*	.	.	-3
SMILES	DT40 TDP1 CPT	IL-1B inflam inh	DT40 TDP1 no CPT	RORg inh	Gal4-VP16 FLuc	LDHA inh
CN(C)C(=O)c1ccc(NC(=O)COc2ccc(-c3ccc(Br)cc3)cc2)cc1	.	.	.	.	.	-2
CCOc1ccccc1N1CCN(C/C=C/c2ccc(N(C)C)cc2)CC1	?	-13	?	-9%	-1%	-6
Cn1c(=O)c2c(ncn2CC(=O)Nc2ccc(Cl)c([N+](=O)[O-])c2)n(C)c1=O	.	.	.	.	.	9
COc1ccc(NC(=S)Nc2cccc3cnccc23)cc1	0%	13	-13%	-32%	1%	16
C=CCn1c(COc2ccccc2)nnc1SCC(=O)N/N=C/c1cc(Cl)ccc1O	?	47	?	13µM*	?	0
N/C(COc1ccc(F)cc1)=N\NC(=O)c1cccnc1Oc1ccccc1	?	?	-22%	2.5µM*	4.5µM*	6
CCOC(=O)c1[nH]c(C)c(C(=O)OCC2CC2(Cl)Cl)c1C (stereo unspecified)	.	.	.	.	.	6
CC1CN(S(=O)(=O)c2cccc(C(=O)NN3CCN(C)CC3)c2)CC(C)O1 (stereo unspecified)	1%	7	9%	-3%	-6%	-3
C=C1C(=O)O[C@@H]2C[C@@H](C)[C@@H]3C=CC(=O)[C@@]3(C)[C@@H](OC(C)=O)[C@H]12	0.82µM*	?	0.65µM*	1.3µM*	1.3µM*	-2
CCC(=Nc1ccccc1O)C1=C(O)CC(c2ccccc2)CC1=O (stereo unspecified)	?	0	?	?	-15%	1
Cc1ccc(SC(=O)c2ccccc2Br)cc1	.	.	.	.	.	5
CC/C(O)=C1\C(=O)CC(c2ccccc2)CC1=NCCc1c(C)[nH]c2ccc(C)cc12 (stereo unspecified)	?	11	23µM*	-6%	-6%	-7
O=C(O)CSCC(=O)N1CCOCC1	.	.	.	.	.	14
CC(=O)c1cccc(Nc2ncnc3ccc(Br)cc23)c1	16µM*	117	21µM*	3%	7%	1
COC(=O)C1=C(C)N(c2ccccc2)/C(=C/c2cccs2)C1=O	-28%	-2	?	-14%	1%	-3
CCCC[C@@H]1CNC(=S)N1CCC12CC3CC(CC(C3)C1)C2	?	5	18µM*	0.56µM*	3.2µM*	-8
CCC(C)(C)NC(=O)/C=C/c1ccc(OC)c(OC)c1	.	.	.	.	.	3
O=C(N(Cc1ccccc1)c1ccccn1)C12CC3CC(CC(C3)C1)C2	26µM*	-24	16µM*	-26%	9%	-2
COc1ccc2[nH]c(=O)c(CN(C(=O)c3ccco3)C(C)C)cc2c1	-1%	-1	-11%	12%	5%	-9
O=C(CSc1nnc(-c2ccc(Cl)cc2)n1-c1ccc(Cl)cc1)N/N=C/c1ccco1	21µM*	0	?	-37%	?	-2
CC(C)CCNC(=O)c1ccc2c(c1)NC(=O)C(CS(=O)(=O)Cc1ccc(F)cc1)N2 (stereo unspecified)	16µM*	.	16µM*	.	.	-5
CCOc1ccc(NC(=S)Nc2cccc3ccccc23)cc1	?	-6	-14%	7.9µM*	8.9µM*	0
FC(F)(F)c1ccc(C2[C@H]3CN(CC4CCCCC4)[C@H](c4ccccc4)C34CC2(c2cccnc2)C4)cc1 (stereo partly specified)	?	-4	16µM*	-24%	7%	0
